Laboratory results published in PubChem BioAssay AID1159580 (chemical genetic matrix, 2015).
Where “and” joins values, the source holds several entries; their conditions need not be identical. Equal values may be shown once. Hit rate of the full screen: of about 5,500 compounds, about 2,000 (36%) were called active. Another 18% or so got no clear call; they are omitted. Rule as the data show it: active = normalized growth mostly below about 0.91 (no sharp cut-off); inconclusive = no clear call, values can overlap the other calls; inactive = mostly above about 0.92. The list shows a part of the results.

Experiment: chemical genetic growth profiling, strain panel (AID 1159580);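 also: tested at 20 µM; growth read once vehicle control cultures reached saturation at 30 °C; 1 = growth at the plate median or of vehicle wells; lower values mean less growth of the strain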
Details: growth OD

Measured: normalized growth

CN1C(C)(C)CCCC1(C)C
inactive: S. cerevisiae deletion strains, locus YAL013W, strain DEP1, active compounds read low 1.02 and 1.01 | S. cerevisiae deletion strains, locus YAL040C, strain CLN3, active compounds read low 1.07 | S. cerevisiae deletion strains, locus YBR021W, strain FUR4, active compounds read low 1.01 | S. cerevisiae deletion strains, locus YBR229C, strain ROT2, active compounds read low 1.02 | S. cerevisiae deletion strains, locus YCL029C, strain bik1, active compounds read low 0.988 | S. cerevisiae deletion strains, locus YCL061C, strain MRC1 (second series), active compounds read low 0.994 | S. cerevisiae deletion strains, locus YDL035C, strain GPR1, active compounds read low 1.02 | S. cerevisiae deletion strains, locus YDL074C, strain BRE1, active compounds read low 1.06 | S. cerevisiae deletion strains, locus YDL101C, strain DUN1, active compounds read low 1.02 | S. cerevisiae deletion strains, locus YDL134C, strain PPH21, active compounds read low 1.02 | S. cerevisiae deletion strains, locus YDL185W, strain tfp1, active compounds read low 0.993 | S. cerevisiae deletion strains, locus YDL192W, strain arf1, active compounds read low 0.978 | S. cerevisiae deletion strains, locus YDR101C, strain arx1, active compounds read low 0.969 | S. cerevisiae deletion strains, locus YDR150W, strain NUM1, active compounds read low 1.02 and 1 | S. cerevisiae deletion strains, locus YDR162C, strain NBP2, active compounds read low 1.04 | S. cerevisiae deletion strains, locus YDR318W, strain mcm21, active compounds read low 0.99 | S. cerevisiae deletion strains, locus YDR363W, strain ESC2, active compounds read low 0.997 | S. cerevisiae deletion strains, locus YDR388W, active compounds read low 0.998 | S. cerevisiae deletion strains, locus YDR502C, strain sam2, active compounds read low 1.02 | S. cerevisiae deletion strains, locus YEL061C, strain CIN8, active compounds read low 1.02 | S. cerevisiae deletion strains, locus YER002W, strain NOP16, active compounds read low 1.02 | S. cerevisiae deletion strains, locus YER110C, active compounds read low 0.992 | S. cerevisiae deletion strains, locus YER155C, strain BEM2, active compounds read low 1.02 | S. cerevisiae deletion strains, locus YER167W, strain BCK2, active compounds read low 1.02 | S. cerevisiae deletion strains, locus YGL078C, strain dbp3, active compounds read low 1.01 | S. cerevisiae deletion strains, locus YGL086W, strain mad1, active compounds read low 0.996 | S. cerevisiae deletion strains, locus YGL248W, strain PDE1, active compounds read low 1.03 | S. cerevisiae deletion strains, locus YGR078C, strain PAC10, active compounds read low 1.04 | S. cerevisiae deletion strains, locus YGR135W, strain pre9, active compounds read low 1.01 | S. cerevisiae deletion strains, locus YGR229C, strain SMI1, active compounds read low 1.03 and 0.995 | S. cerevisiae deletion strains, locus YGR252W, strain gcn5, active compounds read low 0.907 | S. cerevisiae deletion strains, locus YHR030C, strain SLT2, active compounds read low 1.01 | S. cerevisiae deletion strains, locus YHR079C, strain IRE1 (second series), active compounds read low 0.988 | S. cerevisiae deletion strains, locus YHR094C, strain hxt1, active compounds read low 1 | S. cerevisiae deletion strains, locus YHR129C, strain ARP1, active compounds read low 1.01 | S. cerevisiae deletion strains, locus YHR200W, strain rpn10, active compounds read low 0.997 | S. cerevisiae deletion strains, locus YIL066C, strain RNR3, active compounds read low 1.03 | S. cerevisiae deletion strains, locus YIL073C, strain SPO22, active compounds read low 0.991 | S. cerevisiae deletion strains, locus YIL125W, strain kgd1, active compounds read low 1.01 | S. cerevisiae deletion strains, locus YIR030C, strain dcg1, active compounds read low 0.999 | S. cerevisiae deletion strains, locus YJL095W, strain BCK1, active compounds read low 1.03 | S. cerevisiae deletion strains, locus YJL134W, strain LCB3, active compounds read low 1.01 | S. cerevisiae deletion strains, locus YJL168C, strain set2, active compounds read low 0.993 | S. cerevisiae deletion strains, locus YJL187C, strain SWE1 (second series), active compounds read low 1.04 | S. cerevisiae deletion strains, locus YJR043C, strain POL32, active compounds read low 1 | S. cerevisiae deletion strains, locus YJR075W, strain HOC1, active compounds read low 1.02 | S. cerevisiae deletion strains, locus YKL009W, strain mrt4, active compounds read low 0.962 | S. cerevisiae deletion strains, locus YKL068W, active compounds read low 1 | S. cerevisiae deletion strains, locus YKL085W, strain MDH1 (second series), active compounds read low 1.01 | S. cerevisiae deletion strains, locus YKL085W, strain MDH1, active compounds read low 1.01 | S. cerevisiae deletion strains, locus YKL190W, strain CNB1, active compounds read low 1.01 | S. cerevisiae deletion strains, locus YKR001C, strain vps1, active compounds read low 0.994 | S. cerevisiae deletion strains, locus YLR039C, strain RIC1, active compounds read low 1.03 | S. cerevisiae deletion strains, locus YLR058C, strain SHM2, active compounds read low 1.02 | S. cerevisiae deletion strains, locus YLR102C, strain apc9, active compounds read low 0.998 | S. cerevisiae deletion strains, locus YLR262C, strain YPT6, active compounds read low 1.02 | S. cerevisiae deletion strains, locus YLR268W, strain sec22, active compounds read low 1.01 | S. cerevisiae deletion strains, locus YLR330W, strain CHS5, active compounds read low 1.01 | S. cerevisiae deletion strains, locus YLR342W, strain FKS1 (second series), active compounds read low 0.996 | S. cerevisiae deletion strains, locus YLR371W, strain rom2, active compounds read low 0.984 | S. cerevisiae deletion strains, locus YLR418C, strain cdc73, active compounds read low 1 | S. cerevisiae deletion strains, locus YML016C, strain PPZ1, active compounds read low 1.02 | S. cerevisiae deletion strains, locus YML032C, strain rad52, active compounds read low 0.995 | S. cerevisiae deletion strains, locus YML124C, strain tub3, active compounds read low 1 | S. cerevisiae deletion strains, locus YMR078C, strain ctf18, active compounds read low 0.999 | S. cerevisiae deletion strains, locus YMR223W, strain ubp8, active compounds read low 0.983 | S. cerevisiae deletion strains, locus YMR263W, strain SAP30, active compounds read low 1.03 | S. cerevisiae deletion strains, locus YMR307W, strain GAS1, active compounds read low 1.04 | S. cerevisiae deletion strains, locus YNL067W, strain RPL9B, active compounds read low 1.03 | S. cerevisiae deletion strains, locus YNL128W, strain TEP1, active compounds read low 1.03 | S. cerevisiae deletion strains, locus YNL153C, strain GIM3, active compounds read low 1.04 and 1.01 | S. cerevisiae deletion strains, locus YNL175C, strain NOP13, active compounds read low 1 | S. cerevisiae deletion strains, locus YNL197C, strain WHI3, active compounds read low 1 | S. cerevisiae deletion strains, locus YNL224C, strain SQS1, active compounds read low 1.01 | S. cerevisiae deletion strains, locus YNL233W, strain BNI4, active compounds read low 1.04 | S. cerevisiae deletion strains, locus YNL250W, strain rad50, active compounds read low 1 | S. cerevisiae deletion strains, locus YNL271C, strain bni1, active compounds read low 0.99 | S. cerevisiae deletion strains, locus YNL298W, strain CLA4, active compounds read low 0.996 | S. cerevisiae deletion strains, locus YNL307C, strain MCK1, active compounds read low 0.993 | S. cerevisiae deletion strains, locus YNL322C, strain KRE1, active compounds read low 1.02 | S. cerevisiae deletion strains, locus YNR052C, strain pop2, active compounds read low 0.982 | S. cerevisiae deletion strains, locus YOL006C, strain TOP1, active compounds read low 1.06 | S. cerevisiae deletion strains, locus YOL012C, strain htz1 1.39 | S. cerevisiae deletion strains, locus YOL147C, strain pex11, active compounds read low 0.996 | S. cerevisiae deletion strains, locus YOR061W, strain CKA2, active compounds read low 1.01 | S. cerevisiae deletion strains, locus YOR069W, strain VPS5, active compounds read low 1.01 | S. cerevisiae deletion strains, locus YOR083W, strain WHI5 (second series), active compounds read low 1.02 | S. cerevisiae deletion strains, locus YOR136W, strain idh2, active compounds read low 0.987 | S. cerevisiae deletion strains, locus YOR144C, strain elg1, active compounds read low 0.99 | S. cerevisiae deletion strains, locus YOR184W, strain ser1, active compounds read low 0.962 | S. cerevisiae deletion strains, locus YOR316C, strain cot1, active compounds read low 1 | S. cerevisiae deletion strains, locus YPL055C, strain LGE1, active compounds read low 1.05 and 1.01 | S. cerevisiae deletion strains, locus YPL241C, strain CIN2, active compounds read low 1.02 | S. cerevisiae deletion strains, locus YPR119W, strain clb2, active compounds read low 1.01 | S. cerevisiae deletion strains, locus YPR141C, strain kar3, active compounds read low 0.994 | S. cerevisiae deletion strains, locus YPR163C, strain tif3, active compounds read low 0.998 | S. cerevisiae deletion strains, locus YPR167C, strain met16, active compounds read low 0.998 | S. cerevisiae deletion strains, strain wtn01, active compounds read low 1.02 | S. cerevisiae strains, strain wild type, active compounds read low 1.02
